Measured values reported in the supplement of paper PMC10849652.
The full data set covers some 7,900 targets. This sample favours those with a hit. About 0.6% of all pairs of compound and target were hits.

Legend:
Experiment in all cases: log2 fold change, soluble protein after heating vs DMSO (PISA); higher = thermal stabilisation; K562 cells, 10 uM, 30 min; active = over 0.2 and 3.5 SD of the protein, either way, in both replicates (recomputed)
[1] = compound: C1=CC=C(C=C1)[C@H](COC2=CC3=C(C=C2)NC(=O)N3)NC(=O)C4=CC=CN(C4=O)CC5=CC(=C(C=C5)F)F
Outline: (§1)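 K562 cells at 2×10^6 cells/mL were treated with 10 μM compound for 30 min. Aliquots were heated for 3 min across 48°C-58°C, pooled, and extracted in PBS with 0.5% NP-40 at 4°C; soluble protein was the supernatant after 21,000xg for 90 min. Soluble protein was quantified by TMTpro 16plex LC-MS/MS with channel sums equalised, and reported as log2 fold change in thermal stability against DMSO controls, with values from duplicates.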

[2] = compound: CC1=C(SC2=C1C(=N[C@H](C3=NN=C(N32)C)CC(=O)N)C4=CC=C(C=C4)Cl)C
Outline: as §1

[3] = compound: CC1=C2C(=CC=C1)N=C(N(C2=O)C3=CC=CC=C3C)CN4C=NC5=C(N=CN=C54)N
Outline: as §1

[4] = compound: Cc1sc2c(c1C)C(c1ccc(Cl)cc1)=N[C@@H](CC(=O)OC(C)(C)C)c1nnc(C)n1-2
Outline: as §1

[5] = compound: c1ccc([C@@H]2C[C@H]2NC2CCNCC2)cc1
Outline: as §1

Measured: log2 fold change

XPO6 (UniProt Q96QU8)
inactive: [1] 0.35 | [2] 0.019 | [3] 0.082 | [4] 0.015 | [5] -0.072

UTP14A (UniProt Q9BVJ6)
inactive: [1] 0.039 | [2] -0.276 | [3] -0.154 | [4] 0.124 | [5] 0.029

TNFRSF10A (UniProt O00220)
inactive: [1] 0.033 | [2] 0.006 | [3] -0.058 | [4] 0.024 | [5] 0.01

WDR47 (UniProt O94967)
inactive: [1] 0.019 | [2] 0.004 | [3] -0.042 | [4] -0.031 | [5] 0.078

VRK2 (UniProt Q86Y07)
inactive: [1] 0.001 | [2] 0.004 | [3] 0.011 | [4] 0.005 | [5] -0.083

TOMM20 (UniProt Q15388)
Sequence of UniProt Q15388 (Q15388 whole entry, looked up): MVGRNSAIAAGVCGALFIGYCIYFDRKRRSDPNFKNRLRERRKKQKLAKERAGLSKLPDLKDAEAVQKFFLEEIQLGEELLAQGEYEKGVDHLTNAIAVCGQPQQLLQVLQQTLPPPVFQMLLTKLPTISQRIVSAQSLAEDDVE
inactive: [1] 0.021 | [2] 0.025 | [3] 0.028 | [4] 0.006 | [5] 0.008

TUBA4A (UniProt P68366)
Sequence of UniProt P68366 (P68366 whole entry, looked up): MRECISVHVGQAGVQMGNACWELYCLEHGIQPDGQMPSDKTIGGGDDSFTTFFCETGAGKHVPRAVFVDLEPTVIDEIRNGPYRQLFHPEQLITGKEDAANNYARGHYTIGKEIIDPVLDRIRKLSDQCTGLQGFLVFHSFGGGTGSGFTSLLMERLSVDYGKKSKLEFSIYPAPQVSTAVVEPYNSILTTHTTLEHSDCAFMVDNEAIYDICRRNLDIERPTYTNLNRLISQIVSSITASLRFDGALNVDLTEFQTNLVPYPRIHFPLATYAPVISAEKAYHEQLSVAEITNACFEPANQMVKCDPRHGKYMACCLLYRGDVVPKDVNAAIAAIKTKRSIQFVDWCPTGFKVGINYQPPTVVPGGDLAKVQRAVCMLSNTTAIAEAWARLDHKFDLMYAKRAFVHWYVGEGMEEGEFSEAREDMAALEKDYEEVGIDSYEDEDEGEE
inactive: [1] -0.02 | [2] 0.077 | [3] -0.03 | [4] -0.01 | [5] -0.076

WDR37 isoform 2 (UniProt Q9Y2I8)
Sequence of UniProt Q9Y2I8 (Q9Y2I8 whole entry, looked up): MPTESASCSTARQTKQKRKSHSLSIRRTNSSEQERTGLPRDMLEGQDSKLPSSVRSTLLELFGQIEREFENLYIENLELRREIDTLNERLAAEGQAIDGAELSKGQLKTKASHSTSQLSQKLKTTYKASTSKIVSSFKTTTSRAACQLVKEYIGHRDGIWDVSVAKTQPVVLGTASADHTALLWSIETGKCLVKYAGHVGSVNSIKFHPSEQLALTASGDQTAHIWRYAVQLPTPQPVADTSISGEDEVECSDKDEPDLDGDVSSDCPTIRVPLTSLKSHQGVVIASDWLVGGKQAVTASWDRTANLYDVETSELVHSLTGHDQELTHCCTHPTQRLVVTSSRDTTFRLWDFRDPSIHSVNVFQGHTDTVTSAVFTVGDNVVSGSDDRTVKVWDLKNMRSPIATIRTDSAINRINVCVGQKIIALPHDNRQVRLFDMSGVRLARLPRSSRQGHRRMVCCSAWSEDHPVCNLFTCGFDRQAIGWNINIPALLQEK
inactive: [1] 0.039 | [2] -0.06 | [3] 0.062 | [4] 0.079 | [5] 0.054

U2AF1 isoform 2 (UniProt Q01081)
inactive: [1] 0.021 | [2] 0.03 | [3] 0.11 | [4] -0.02 | [5] 0.035

TOM1 isoform 2 (UniProt O60784)
inactive: [1] 0.044 | [2] 0.001 | [3] -0.074 | [4] 0.046 | [5] 0.008

WDR7 (UniProt Q9Y4E6)
Sequence of UniProt Q9Y4E6 (Q9Y4E6 whole entry, looked up): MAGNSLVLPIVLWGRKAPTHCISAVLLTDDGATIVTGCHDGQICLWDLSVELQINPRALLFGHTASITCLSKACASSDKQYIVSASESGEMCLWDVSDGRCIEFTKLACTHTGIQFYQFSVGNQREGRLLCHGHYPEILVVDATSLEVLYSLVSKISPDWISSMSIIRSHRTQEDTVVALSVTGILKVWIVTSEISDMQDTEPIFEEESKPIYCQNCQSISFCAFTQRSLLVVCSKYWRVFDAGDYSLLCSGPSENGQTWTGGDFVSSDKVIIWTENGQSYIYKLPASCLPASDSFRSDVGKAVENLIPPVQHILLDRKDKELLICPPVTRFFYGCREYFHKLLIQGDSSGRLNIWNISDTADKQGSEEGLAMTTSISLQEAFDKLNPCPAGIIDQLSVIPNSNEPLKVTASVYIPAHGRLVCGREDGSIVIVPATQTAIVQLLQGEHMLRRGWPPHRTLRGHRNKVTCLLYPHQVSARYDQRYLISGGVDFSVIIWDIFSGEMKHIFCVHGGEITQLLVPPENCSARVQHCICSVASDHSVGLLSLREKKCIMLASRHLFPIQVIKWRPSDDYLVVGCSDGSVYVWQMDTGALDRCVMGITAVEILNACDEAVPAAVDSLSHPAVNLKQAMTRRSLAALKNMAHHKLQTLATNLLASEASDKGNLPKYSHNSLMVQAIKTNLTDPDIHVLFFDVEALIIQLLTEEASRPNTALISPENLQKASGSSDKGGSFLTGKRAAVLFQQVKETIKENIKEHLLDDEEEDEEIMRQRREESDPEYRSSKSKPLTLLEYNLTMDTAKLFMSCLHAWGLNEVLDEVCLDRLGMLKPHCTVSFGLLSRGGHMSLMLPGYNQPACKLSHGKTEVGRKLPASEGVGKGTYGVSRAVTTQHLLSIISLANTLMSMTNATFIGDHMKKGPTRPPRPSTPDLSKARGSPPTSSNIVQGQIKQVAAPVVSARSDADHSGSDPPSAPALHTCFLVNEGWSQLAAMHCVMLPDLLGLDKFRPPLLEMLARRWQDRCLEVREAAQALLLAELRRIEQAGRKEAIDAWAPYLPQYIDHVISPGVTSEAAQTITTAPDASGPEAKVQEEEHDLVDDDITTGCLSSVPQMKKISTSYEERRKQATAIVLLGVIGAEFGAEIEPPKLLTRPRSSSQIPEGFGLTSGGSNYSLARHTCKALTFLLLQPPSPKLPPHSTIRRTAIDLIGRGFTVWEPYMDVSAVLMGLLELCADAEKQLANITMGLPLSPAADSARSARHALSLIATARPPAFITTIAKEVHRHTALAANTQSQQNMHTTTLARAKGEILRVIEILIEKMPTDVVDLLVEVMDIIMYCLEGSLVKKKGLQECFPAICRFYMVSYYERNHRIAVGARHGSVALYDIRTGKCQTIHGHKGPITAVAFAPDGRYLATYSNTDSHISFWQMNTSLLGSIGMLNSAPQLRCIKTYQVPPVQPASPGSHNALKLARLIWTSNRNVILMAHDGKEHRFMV
inactive: [1] -0.037 | [2] 0.013 | [3] -0.068 | [4] -0.131 | [5] -0.093

UBE3D (UniProt Q7Z6J8)
inactive: [1] 0.034 | [2] 0.057 | [3] 0.001 | [4] -0.051 | [5] 0.009

WNK1 isoform 7 (UniProt Q9H4A3)
inactive: [1] -0.011 | [2] 0.023 | [3] 0.049 | [4] -0.007 | [5] -0.003

WBP4 (UniProt O75554)
inactive: [1] 0.012 | [2] 0.009 | [3] -0.024 | [4] 0.014 | [5] 0.051

UCHL5 (UniProt Q9Y5K5)
inactive: [1] -0.048 | [2] 0.004 | [3] 0.043 | [4] 0.027 | [5] 0.004

TSG101 (UniProt Q99816)
Sequence of UniProt Q99816 (Q99816 whole entry, looked up): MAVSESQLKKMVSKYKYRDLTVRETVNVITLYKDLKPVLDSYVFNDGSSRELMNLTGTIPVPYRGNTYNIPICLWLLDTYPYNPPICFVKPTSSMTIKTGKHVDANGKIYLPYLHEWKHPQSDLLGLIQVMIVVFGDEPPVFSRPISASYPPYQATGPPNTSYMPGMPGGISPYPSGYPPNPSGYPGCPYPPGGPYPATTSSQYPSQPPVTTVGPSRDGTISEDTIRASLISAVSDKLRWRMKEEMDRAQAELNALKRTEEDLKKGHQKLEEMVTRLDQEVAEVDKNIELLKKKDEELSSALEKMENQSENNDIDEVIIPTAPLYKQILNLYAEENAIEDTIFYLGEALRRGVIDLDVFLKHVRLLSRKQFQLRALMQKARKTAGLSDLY
inactive: [1] 0 | [2] 0.032 | [3] 0.074 | [4] -0.015 | [5] -0.016

TYW1 (UniProt Q9NV66)
inactive: [1] 0.017 | [2] -0.022 | [3] 0.039 | [4] -0.005 | [5] -0.091

TUT4 (UniProt Q5TAX3)
inactive: [1] -0.029 | [2] -0.181 | [3] 0.214 | [4] -0.052 | [5] 0.153

UQCR10 (UniProt Q9UDW1)
Sequence of UniProt Q9UDW1 (Q9UDW1 whole entry, looked up): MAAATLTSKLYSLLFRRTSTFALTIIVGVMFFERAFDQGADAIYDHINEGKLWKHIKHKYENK
inactive: [1] -0.032 | [2] 0.036 | [3] 0.142 | [4] -0.131 | [5] -0.009

TPM2 (UniProt P07951)
Sequence of UniProt P07951 (P07951 whole entry, looked up): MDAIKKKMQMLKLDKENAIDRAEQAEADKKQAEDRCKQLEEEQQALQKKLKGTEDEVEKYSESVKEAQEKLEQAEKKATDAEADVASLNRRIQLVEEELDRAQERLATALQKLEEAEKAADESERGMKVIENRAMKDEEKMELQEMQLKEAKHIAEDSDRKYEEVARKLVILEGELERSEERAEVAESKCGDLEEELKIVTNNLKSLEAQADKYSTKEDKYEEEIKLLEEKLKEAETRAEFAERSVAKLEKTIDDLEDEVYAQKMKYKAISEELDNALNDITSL
inactive: [1] -0.041 | [2] -0.117 | [3] -0.195 | [4] -0.017 | [5] 0.014

UBLCP1 (UniProt Q8WVY7)
Sequence of UniProt Q8WVY7 (Q8WVY7 whole entry, looked up): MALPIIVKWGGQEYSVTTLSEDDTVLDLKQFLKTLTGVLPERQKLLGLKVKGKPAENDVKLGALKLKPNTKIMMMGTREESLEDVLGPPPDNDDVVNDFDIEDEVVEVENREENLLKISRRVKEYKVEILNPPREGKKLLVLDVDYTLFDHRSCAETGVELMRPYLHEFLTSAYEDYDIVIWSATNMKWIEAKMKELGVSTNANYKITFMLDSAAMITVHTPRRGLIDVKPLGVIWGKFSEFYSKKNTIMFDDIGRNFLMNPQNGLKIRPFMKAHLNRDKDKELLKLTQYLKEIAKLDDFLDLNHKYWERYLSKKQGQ
inactive: [1] -0.066 | [2] 0.067 | [3] 0.066 | [4] -0.018 | [5] 0.011

TMEM63B (UniProt Q5T3F8)
Sequence of UniProt Q5T3F8 (Q5T3F8 whole entry, looked up): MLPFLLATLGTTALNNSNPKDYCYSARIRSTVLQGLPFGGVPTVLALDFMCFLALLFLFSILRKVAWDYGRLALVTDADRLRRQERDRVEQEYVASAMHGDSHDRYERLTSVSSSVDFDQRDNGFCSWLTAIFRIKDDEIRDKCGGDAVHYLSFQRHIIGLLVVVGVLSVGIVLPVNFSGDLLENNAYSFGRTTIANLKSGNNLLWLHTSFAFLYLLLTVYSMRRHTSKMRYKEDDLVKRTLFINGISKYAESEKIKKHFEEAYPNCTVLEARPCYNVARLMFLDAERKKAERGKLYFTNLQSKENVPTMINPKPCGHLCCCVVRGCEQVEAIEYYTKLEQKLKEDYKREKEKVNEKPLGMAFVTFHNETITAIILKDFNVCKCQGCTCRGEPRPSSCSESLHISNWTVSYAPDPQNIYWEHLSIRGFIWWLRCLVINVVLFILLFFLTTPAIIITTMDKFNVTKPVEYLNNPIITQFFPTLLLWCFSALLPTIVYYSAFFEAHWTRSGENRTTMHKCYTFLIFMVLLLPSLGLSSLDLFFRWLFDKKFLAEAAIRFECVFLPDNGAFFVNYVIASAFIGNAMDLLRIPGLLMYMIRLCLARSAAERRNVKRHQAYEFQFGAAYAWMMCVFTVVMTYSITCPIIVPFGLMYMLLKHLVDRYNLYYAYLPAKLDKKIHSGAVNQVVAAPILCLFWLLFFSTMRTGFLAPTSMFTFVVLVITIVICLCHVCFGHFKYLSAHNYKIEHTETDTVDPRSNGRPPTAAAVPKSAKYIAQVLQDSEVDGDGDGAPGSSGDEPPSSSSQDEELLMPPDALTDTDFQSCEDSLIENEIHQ
inactive: [1] 0.059 | [2] -0.005 | [3] -0.099 | [4] -0.036 | [5] -0.04

TMEM106B (UniProt Q9NUM4)
Sequence of UniProt Q9NUM4 (Q9NUM4 whole entry, looked up): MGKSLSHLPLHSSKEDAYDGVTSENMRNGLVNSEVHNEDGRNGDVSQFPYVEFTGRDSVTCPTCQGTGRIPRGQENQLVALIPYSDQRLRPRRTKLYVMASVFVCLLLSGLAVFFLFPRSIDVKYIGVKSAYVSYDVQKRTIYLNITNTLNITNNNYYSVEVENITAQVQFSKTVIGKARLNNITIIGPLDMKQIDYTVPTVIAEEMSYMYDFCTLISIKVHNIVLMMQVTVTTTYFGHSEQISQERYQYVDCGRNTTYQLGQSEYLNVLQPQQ
inactive: [1] 0.039 | [2] -0.022 | [3] -0.008 | [4] -0.097 | [5] 0.034

TOM1L1 (UniProt O75674)
inactive: [1] -0.019 | [2] 0.045 | [3] 0.034 | [4] 0.009 | [5] 0.023
